Measured values reported in PubChem BioAssay (NCATS).
Values joined by “and” are separate entries in the source; they are usually repeats but may differ in a detail not shown here. Equal values may be shown once. Inconclusive results are not listed. Where a call stands in place of a potency, no number is given. Active and inactive are the calls of the source. The call rests on the fitted dose curve; in most records, active means well fitted curve in the direction sought with a large enough effect; inconclusive means small, poorly fitted or top-dose-only effect, or another doubt; inactive means no such curve, though single readings can be large; an effect the other way counts as inactive or inconclusive.

The molecules below were run against Cellular tumor antigen p53 (Homo sapiens) (UniProt P04637) (assay: Primary qHTS for small molecule compounds that upregulate eGFP-tagged delta133p53alpha (in N-terminal) cells. (AID 2060322;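 further: cells pre-induced with doxycycline then dosed without doxycycline; nearly all actives have a fitted effect of over 75% in size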)). Conditions: NCI-H358 eGFP-delta133p53alpha fluorescence, 24 h; activation: stronger effect = higher value.
Chain of Cellular tumor antigen p53 (Homo sapiens) (P04637 whole entry, looked up): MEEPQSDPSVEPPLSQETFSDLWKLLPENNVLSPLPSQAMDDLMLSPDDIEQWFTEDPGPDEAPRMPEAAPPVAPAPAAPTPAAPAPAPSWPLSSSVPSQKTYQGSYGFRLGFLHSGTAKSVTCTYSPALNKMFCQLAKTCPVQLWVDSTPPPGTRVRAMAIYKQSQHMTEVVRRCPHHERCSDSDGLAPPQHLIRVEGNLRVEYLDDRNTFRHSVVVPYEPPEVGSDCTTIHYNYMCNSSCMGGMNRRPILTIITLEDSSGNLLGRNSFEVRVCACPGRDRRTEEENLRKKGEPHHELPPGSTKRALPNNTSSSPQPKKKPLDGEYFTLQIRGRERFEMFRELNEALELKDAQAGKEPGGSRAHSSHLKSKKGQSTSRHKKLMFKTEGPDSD
Procedure, shortened: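 NCI-H358 cells pre-induced 24 h with 10 ng/ml doxycycline for eGFP-delta133p53alpha, plated dox-free and exposed 24 h at 37C to titrated compounds. Fixed, Hoechst-stained; gated GFP peak intensity by laser scanning cytometry, normalized to DMSO (0%) and 57.5 uM 5-azacytidine (100%).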
With `CC(C)c1cc(-c2ccc(F)c3ccccc23)nc(N)n1` the activation was -13.4% (inactive).
With `C/C(=C\CCC1(C)C2CC3C(C2)C31C)C(=O)O` (configuration not stated) the activation was 5.36% (inactive).
`CC(C)=C1C[C@@]2(C)C(=CC1=O)CC[C@@H](O)[C@@H]2C` was tested, and the activation was 4.58% (inactive).
For `CCCCS(=O)(=O)N[C@@H](Cc1ccc(OCCCCC2CCNCC2)cc1)C(=O)O`, the activation was -22% (inactive) and 10.3% (inactive).
For `COc1cc(-c2ccc(O)cc2)c(OC)c(O)c1C1=CC(=O)OC1CC(=O)O` (configuration not stated), the activation was 13.7% (inactive).
`CC[C@@H](C)[C@H]1C(=O)O[C@H](C(C)C)C(=O)N(C)[C@@H](C(C)C)C(=O)O[C@H](C(C)C)C(=O)N(C)[C@@H](C(C)C)C(=O)O[C@H](CC(C)C)C(=O)N1C` was tested, and the activation was 22.3% (inactive).
For `CO[C@H]1C[C@@H]2CC[C@@H](C)[C@@](O)(O2)C(=O)C(=O)N2CCCC[C@H]2C(=O)O[C@H]([C@H](C)C[C@@H]2CC[C@H](n3cnnn3)[C@H](OC)C2)CC(=O)[C@H](C)/C=C(\C)[C@@H](O)[C@@H](OC)C(=O)[C@H](C)C[C@H](C)/C=C/C=C/C=C/1C`, the activation was 1% (inactive).
In the case of `CC(C)=CCc1cc(O[C@@H]2O[C@H](CO[C@@H]3OC[C@](O)(CO)[C@H]3O)[C@@H](O)[C@H](O)[C@H]2O)ccc1O`, the activation is reported as 22.1% (inactive).
In the case of `COc1cc(C(CO)CO[C@@H]2O[C@H](CO)[C@@H](O)[C@H](O)[C@H]2O)ccc1O` (some centres not stated), the activation is reported as -11.5% (inactive).
For `CC1(C)CCCC2(C)C1CC=C1C(=O)OC(O)C12O` (configuration not stated), the activation was -6.11% (inactive).
With `C=C(CO)C(=O)O[C@H]1C[C@@]23O[C@@H]2CC/C(=C/[C@H]2OC(=O)C(=C)[C@H]12)CO[C@H]3O` the activation was 26.8% (inactive).
`COC(=O)C1=CO[C@@H](O[C@@H]2O[C@H](CO)[C@@H](O)[C@H](O)[C@H]2O)[C@@H]2C(CO)=CC[C@]12O` was tested, and the activation was 1.79% (inactive).

These molecules were tested against Aldehyde dehydrogenase, mitochondrial (Homo sapiens) (UniProt P05091) (assay: qHTS for Inhibitors of the Aldehyde Dehydrogenase Family (ALDH2) Primary screen (AID 2061308; further: nearly all actives have a fitted effect of over 55% in size)). Conditions: ALDH2 enzyme inhibition qHTS, 1536-well; series mostly up to 56 µM.
For `O=C(/C=C/c1ccc(O)cc1)OC1[C@H](O)CC(O)(C(=O)O)C[C@H]1O` (some centres not stated), the Potency was “inactive”.
With `Fc1ccc(-c2c3cccc(C(F)(F)F)c3nn2Cc2ccc(F)cc2Cl)cc1` the Potency was “inactive”.
`CC(=O)OC[C@@]12[C@@H](OC(C)=O)C[C@@H](C)[C@](C)([C@@H]3C[C@H]4C=CO[C@H]4O3)[C@H]1CCC[C@]21CO1` was tested, and the Potency was “inactive”.
`C=C1C[C@]23C[C@H]1CC[C@H]2[C@]1(C)CCC[C@@]2(CO)C(=O)O[C@H]([C@H]21)[C@@H]3O` was tested, and the Potency was “inactive”.
In the case of `CC1=CC(=O)CC(C)(C)C1CCC(C)O[C@@H]1O[C@H](CO[C@@H]2OC[C@@H](O)[C@H](O)[C@H]2O)[C@@H](O)[C@H](O)[C@H]1O` (some centres not stated), the Potency is reported as “inactive”.
`CC(C)c1cc2c(c(O)c1O[C@@H]1O[C@H](CO)[C@@H](O)[C@H](O)[C@H]1O)CC1(O)CCC(O)C(C)(C)C1CC2` (some centres not stated) was tested, and the Potency was “inactive”.
For `C=C1C[C@]23C[C@H]1CC[C@H]2[C@@]1(C)CCC[C@@]2(C)C(=O)O[C@@H]([C@@H]3O)[C@@H]12`, the Potency was “inactive”.
With `Cc1ccc(N2CCN(S(=O)(=O)N3CCCCC3)CC2)c(C)c1` the Potency was “inactive”.
For `CC1(C)CCCC2(C)C(CO)C(CO)=CCC12` (configuration not stated), the Potency was “inactive”.
With `CC1(C)CC2C(O)C3=C(CC(C)(O)C2C1)C(=O)OC3` (configuration not stated) the Potency was “inactive”.
For `NCCCNc1ccc(Nc2nccc(Nc3cc(C4CC4)[nH]n3)n2)cc1`, the Potency was “inactive”.
In the case of `C=C(C)[C@@H]1CC[C@]2(C(=O)O)CC[C@]3(C)C(CCC4[C@@]5(C)C[C@@H](O)[C@H](O)C(C)(C)C5CC[C@]43C)C12` (some centres not stated), the Potency is reported as “inactive”.
`CC(CCC1(O)OC2CC3C4CCC5CC(O[C@@H]6O[C@H](CO)[C@@H](O)[C@H](O)[C@H]6O[C@@H]6OC[C@@H](O)[C@H](O)[C@H]6O)C(O)CC5(C)C4CCC3(C)C2C1C)CO[C@@H]1O[C@H](CO)[C@@H](O)[C@H](O)[C@H]1O` (some centres not stated) was tested, and the Potency was “inactive”.
In the case of `CC1=CC(=O)[C@@]2(C(C)C)C[C@@H]12`, the Potency is reported as “inactive”.
`O=C(O[C@@H]1O[C@H](CO)[C@@H](O)[C@H](O)[C@H]1O)c1c(O)cc(O)cc1/C=C/c1ccccc1` was tested, and the Potency was “inactive”.
In the case of `CC1(CO)CC2C(O)C3=C(CC(C)(O)C2C1)C(=O)OC3` (configuration not stated), the Potency is reported as “inactive”.
In the case of `CC1(C)CCCC2(C)C=C(C(=O)O)C(O)CC12` (configuration not stated), the Potency is reported as “inactive”.
With `CC1C2=CC(=O)OC2(O)CC2C1CCC1C(C)(C)CCC(O)C21C` (configuration not stated) the Potency was “inactive”.
With `C=C(C(=O)O)[C@H]1C[C@]2(C)[C@@H](O)CC[C@]23O[C@H]1C[C@@H]3C` the Potency was “inactive”.
For `Oc1ccc2c(-c3c(-c4ccccn4)nn4c3CCC4)ccnc2c1`, the Potency was “inactive”.
`CC(=O)OC(CSC1CCC(=O)OC(C)CCC(=O)C1)C(=O)O` (configuration not stated) was tested, and the Potency was “inactive”.
With `C#C[C@]1(OC(C)=O)CC[C@H]2[C@@H]3CCC4=C[C@@H](OC(C)=O)CC[C@@H]4[C@H]3CC[C@@]21C` the Potency was “inactive”.
In the case of `O=C(Nc1nnc(-c2ccc3c(c2)OCCO3)o1)C1CCCCC1`, the Potency is reported as “inactive”.
For `CO[C@@H]1CC(OC2CCC3(C)C(CCC45CCC(C6=CC(=O)OC6)C(C)(CCC43)C5=O)C2)O[C@H](C)[C@@H]1O[C@@H]1O[C@H](CO[C@@H]2O[C@H](CO)[C@@H](O)[C@H](O)[C@H]2O)[C@@H](O)[C@H](O)[C@H]1O` (some centres not stated), the Potency was “inactive”.
`C=C1C2CCC3C(CCC4[C@@]3(C)CCC[C@@]4(C)C(=O)O)(C2)[C@@H]1OC(=O)/C(C)=C\C` (some centres not stated) was tested, and the Potency was “inactive”.
In the case of `C[C@@H]1O[C@@H](O[C@H]2[C@H](O[C@H]3[C@H](O[C@H]4CC[C@@]5(C)C(CC[C@]6(C)C5CC=C5[C@@H]7CC(C)(C)C[C@@H](O)[C@]7(C)CC[C@]56C)C4(C)C)O[C@H](C(=O)O)[C@@H](O)[C@@H]3O)O[C@H](C(=O)O)[C@H](O)[C@@H]2O)[C@H](O)[C@H](O)[C@H]1O` (some centres not stated), the Potency is reported as “inactive”.
With `C=C1CC[C@@H]2[C@](C)(CO)[C@H](O)CC[C@@]2(C)[C@@H]1C/C=C1/C(=O)OC[C@@H]1O` the Potency was “inactive”.
In the case of `CC1(C)CC[C@]2(C(=O)O)CC[C@]3(C)C(=CCC4[C@@]5(C)C[C@@H](O)[C@H](O)[C@](C)(CO)C5CC[C@]43C)[C@@H]2[C@@H]1O` (some centres not stated), the Potency is reported as “inactive”.
In the case of `CC(C)c1cc(-c2ccc(F)c3ccccc23)nc(N)n1`, the Potency is reported as “inactive”.
`C/C(=C\CCC1(C)C2CC3C(C2)C31C)C(=O)O` (configuration not stated) was tested, and the Potency was “inactive”.
With `CC(C)=C1C[C@@]2(C)C(=CC1=O)CC[C@@H](O)[C@@H]2C` the Potency was “inactive”.
`CCCCS(=O)(=O)N[C@@H](Cc1ccc(OCCCCC2CCNCC2)cc1)C(=O)O` was tested, and the Potency was “inactive”.
With `COc1cc(-c2ccc(O)cc2)c(OC)c(O)c1C1=CC(=O)OC1CC(=O)O` (configuration not stated) the Potency was “inactive”.
`CC[C@@H](C)[C@H]1C(=O)O[C@H](C(C)C)C(=O)N(C)[C@@H](C(C)C)C(=O)O[C@H](C(C)C)C(=O)N(C)[C@@H](C(C)C)C(=O)O[C@H](CC(C)C)C(=O)N1C` was tested, and the Potency was “inactive”.
For `CO[C@H]1C[C@@H]2CC[C@@H](C)[C@@](O)(O2)C(=O)C(=O)N2CCCC[C@H]2C(=O)O[C@H]([C@H](C)C[C@@H]2CC[C@H](n3cnnn3)[C@H](OC)C2)CC(=O)[C@H](C)/C=C(\C)[C@@H](O)[C@@H](OC)C(=O)[C@H](C)C[C@H](C)/C=C/C=C/C=C/1C`, the Potency was “inactive”.
With `CC(C)=CCc1cc(O[C@@H]2O[C@H](CO[C@@H]3OC[C@](O)(CO)[C@H]3O)[C@@H](O)[C@H](O)[C@H]2O)ccc1O` the Potency was “inactive”.
`COc1cc(C(CO)CO[C@@H]2O[C@H](CO)[C@@H](O)[C@H](O)[C@H]2O)ccc1O` (some centres not stated) was tested, and the Potency was “inactive”.
With `CC1(C)CCCC2(C)C1CC=C1C(=O)OC(O)C12O` (configuration not stated) the Potency was “inactive”.
In the case of `C=C(CO)C(=O)O[C@H]1C[C@@]23O[C@@H]2CC/C(=C/[C@H]2OC(=O)C(=C)[C@H]12)CO[C@H]3O`, the Potency is reported as “inactive”.
`COC(=O)C1=CO[C@@H](O[C@@H]2O[C@H](CO)[C@@H](O)[C@H](O)[C@H]2O)[C@@H]2C(CO)=CC[C@]12O` was tested, and the Potency was “inactive”.
